This is one part of a sample in which hits are shown more often than they occur.
ROC1-CUL1 inh: human ROC1-CUL1 E3 ligase inhibition; 140,000 tested, 0.6% active; inhibition, % at 10 µM; AID 1347404; in vitro K48 di-Ub FRET, acceptor:donor ratio, 45 min; in the data active = inhibition above about 25%
Target sequence (P62877 whole entry, looked up): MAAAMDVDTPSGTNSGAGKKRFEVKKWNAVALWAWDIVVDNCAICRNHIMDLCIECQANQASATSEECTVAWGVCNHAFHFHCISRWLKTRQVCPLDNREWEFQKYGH
Target sequence (Q13616 whole entry, looked up): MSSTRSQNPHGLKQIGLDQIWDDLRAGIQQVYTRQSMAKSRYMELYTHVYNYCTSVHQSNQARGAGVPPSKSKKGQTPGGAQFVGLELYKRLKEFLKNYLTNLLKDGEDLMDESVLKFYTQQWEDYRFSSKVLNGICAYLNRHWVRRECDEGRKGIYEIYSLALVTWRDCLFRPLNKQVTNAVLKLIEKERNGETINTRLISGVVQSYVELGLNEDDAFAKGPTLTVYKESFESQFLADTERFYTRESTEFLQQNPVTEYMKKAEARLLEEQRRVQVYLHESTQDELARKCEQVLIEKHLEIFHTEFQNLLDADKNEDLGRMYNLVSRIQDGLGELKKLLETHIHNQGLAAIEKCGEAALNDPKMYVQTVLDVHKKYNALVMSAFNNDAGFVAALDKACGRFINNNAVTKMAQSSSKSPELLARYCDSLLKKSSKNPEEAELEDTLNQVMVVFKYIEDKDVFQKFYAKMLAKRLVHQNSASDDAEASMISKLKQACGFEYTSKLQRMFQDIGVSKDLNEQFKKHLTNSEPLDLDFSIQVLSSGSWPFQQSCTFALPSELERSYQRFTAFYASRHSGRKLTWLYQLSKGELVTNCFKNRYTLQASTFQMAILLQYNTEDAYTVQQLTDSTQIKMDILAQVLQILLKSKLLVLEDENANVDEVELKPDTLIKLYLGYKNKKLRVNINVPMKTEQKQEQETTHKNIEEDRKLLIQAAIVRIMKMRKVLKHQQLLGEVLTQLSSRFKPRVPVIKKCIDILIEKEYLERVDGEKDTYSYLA
* = called active by the depositor.

SMILES	ROC1-CUL1 inh
O=C1NC(=S)N(c2ccccc2)C(=O)/C1=C/c1cccn1-c1ccc(Br)cc1	5.3
O=C1N=C(Cc2ccc(-c3ccccc3)o2)C(=O)N1Cc1ccc(Cl)cc1	5.6
COc1cccc(/C=C(\C#N)c2nc3ccc(C)cc3[nH]2)c1	16.9
CCN1C(=O)S/C(=C/c2ccc(-c3cccc(C(=O)O)c3C)o2)C1=O	9.8
Cn1c(SCC(=O)Nc2cccc(C(F)(F)F)c2)nc2sc3c(c2c1=O)CCCC3	-10.9
CCCCc1ccc(NC(=O)N2CCN(S(C)(=O)=O)CC2)cc1	0.8
CCOC(=O)c1cccc(NS(=O)(=O)c2cc3[nH]c(=O)c(=O)[nH]c3cc2C)c1	-1.1
CCn1cc(Cl)c(C(=O)Nc2ccsc2C(=O)OC)n1	-2.7
COc1cc(/C=C2/C(=O)NN(c3ccc(C)cc3)C2=O)cc(Cl)c1OC	7.6
CN(Cc1ccccc1)S(=O)(=O)c1ccc(NC(=O)C2CC2)cc1	-5.6
CNC(=S)NNC(=O)c1c(Cl)c(C)nn1C	-9.3
CCS(=O)(=O)N1CCCC(CCc2ccccc2)C1 (configuration not stated)	-4.8
COc1cccc(/C=C2\C(=O)NC(=S)N(c3ccccc3C)C2=O)c1OC(C)C	30.6*
O=C1NN(c2ccccc2)C(=O)/C1=C/c1cn(CCCOc2ccc(Cl)cc2)c2ccccc12	-3.3
CS(=O)(=O)N1CCN(C(=O)Nc2ccc(F)cc2)CC1	7.7
Cc1ccc(C(O)c2ccc(C(F)(F)F)cc2)cc1 (configuration not stated)	3.4
CC(=O)c1ccc(NC(=O)C23CCC(C2)C(C)(C)C3=O)cc1 (configuration not stated)	3.5
CCOC(=O)c1nn(-c2ccccc2)c(=O)c2c(N)scc12	-5.0
CC1=NN(c2cc(S(=O)(=O)O)cc(C(=O)O)c2O)C(=O)C1	69.2*
COc1cc(C=C2C(=O)NC(=S)NC2=O)c(Cl)cc1O	1.0
CCOC(=O)C(C(C)=O)C1=C(Br)C(=O)C(=O)c2ccc(Br)cc21 (configuration not stated)	48.2*
CC1C(=NC(=O)CSc2nc(-c3ccccc3)c(-c3ccccc3)o2)C(=O)N(c2ccccc2)N1C (configuration not stated)	51.8*
O=C(O)c1cccc(N=C2C(=O)N(c3ccc(Cl)cc3Cl)C(=O)C2Cl)c1 (configuration not stated)	-6.8
COC(=O)C(O)(C1C(=O)N(c2ccccc2)N=C1C)C(F)(F)F (configuration not stated)	75.2*
COc1cc(/C=C2\C(=O)N(c3ccc(C)cc3)N=C2C)ccc1OCC(=O)Nc1ccc(C(=O)O)cc1	-2.1
SMILES	ROC1-CUL1 inh
CCN(CC)c1ccc(/C=C2\C(=O)NC(=S)N(c3ccc(Br)cc3)C2=O)cc1	28.1*
CCCCCC(=O)N1c2ccccc2C(C)(c2ccccc2)CC1(C)C (configuration not stated)	6.9
Cc1cccc2c1Sc1ccccc1CC2N1CCNCC1 (configuration not stated)	-3.4
Nc1nc(-c2ccccc2)c(Cl)nc1-c1ccccc1	4.6
CCOC(=O)c1c(-n2c(C)cc(/C=C3\C(=O)NC(=S)N(c4ccccc4)C3=O)c2C)sc2c1CCCC2	49.1*
Cc1ccc(S(=O)(=O)N=C2C=C(C3C(=O)CC(C)(C)CC3=O)C(=O)c3ccccc32)cc1	-1.9
CCC(C)Oc1ccc(/C=C2\C(=O)N(c3ccccc3)N=C2C)cc1Br (configuration not stated)	19.1
O=c1/c(=C\c2cccs2)sc2n1C(c1cccc(F)c1)C1=C(N=2)c2ccccc2CC1 (configuration not stated)	1.9
Cc1ccc(OCCCOc2ccccc2/C=C2\C(=O)NN(c3ccccc3)C2=O)cc1	35.8*
O=C(/C=C/c1ccco1)Nc1scc(-c2cccs2)c1C(=O)O	28.5*
CC(C)c1ccc(OCc2nnc(SCC(=O)Nc3ccccc3Cl)o2)cc1	3.4
CCc1cc(=O)[nH]c(SCc2ccc(F)cc2)n1	8.3
COC1=CC(=NC#N)C(Br)=CC1=NC#N	103.9*
O=C(O)c1cc(C(F)(F)F)ccc1Sc1ccccc1	57.9*
O=C(Cc1coc2ccc3ccccc3c12)N1CCN(c2cccc(Cl)c2)CC1	4.2
O=C1NN(c2ccccc2)C(=O)/C1=C/c1ccc2c(c1)OCO2	6.7
Cc1ncc(CN2CCCC(C(=O)Nc3ccc(-c4cscn4)cc3)C2)n1C (configuration not stated)	4.8
CCOc1ccc(C(=O)Oc2c(I)c(OCC)cc(OCC)c2C(C)=O)cc1	5.9
O=C(O)c1ccc(N2C(=O)/C(=C/c3ccc4c(c3)OCO4)SC2=S)cc1	26.1*
c1ccc2c(c1)Sc1ncccc1-c1cncnc1-2	9.6
CC(=C/c1ccccc1)/C=C1\SC(=S)N(C(C(=O)O)c2ccccc2)C1=O (configuration not stated)	104.6*
CCOc1ccccc1NC(=O)CN1CCCC(C)C1 (configuration not stated)	5.3
Cc1ccccc1Cn1nnc2c1C(=O)c1ccccc1C2=O	11.5
COC(=O)c1ccc(/C=c2\sc3n(c2=O)C(c2ccc(Cl)cc2Cl)C2=C(N=3)c3ccccc3CC2)cc1 (configuration not stated)	-5.6
O=C(NN1C(=O)/C(=C/c2ccc(Cl)cc2Cl)SC1=S)c1ccccc1Cl	1.1
SMILES	ROC1-CUL1 inh
O=C1OC(C2C(=O)c3ccccc3C2=O)C(Br)=C1Br (configuration not stated)	12.6
CC1=NN(c2ccc(C)cc2)C(O)C1 (configuration not stated)	75.0*
CCOC(=O)c1sc(NC(=O)C(F)(F)F)c(C#N)c1C	8.3
COc1ccc(C2C3=C(N=c4s/c(=C/c5ccc(OCc6cccc(C(=O)O)c6)c(OC)c5)c(=O)n42)c2ccccc2CC3)cc1 (configuration not stated)	42.9*
COc1ccccc1C1c2ccc(O)cc2OC(=N)C1C#N (configuration not stated)	0.8
CSc1cccc(NS(=O)(=O)Cc2ccccc2F)c1	5.7
CCOC(=O)c1ccc(N2NC(=O)/C(=C/c3ccc(-c4ccc(Br)cc4C(=O)O)o3)C2=O)cc1	98.0*
Clc1ccc2c(NCCN3CCN(CCCN4CCN(CCNc5ccnc6cc(Cl)ccc56)CC4)CC3)ccnc2c1	0.1
COC(=O)NNc1ccnc2cc(Cl)ccc12	0.8
CN(c1ccc(-c2nc(-c3ccccc3F)no2)cn1)C1CCOCC1	-7.0
CCOc1cc(/C=C2\C(=O)NN(c3ccccc3)C2=O)cc(Cl)c1OCCCOc1ccc(Cl)cc1	2.5
Cc1ccc(S(=O)(=O)N(CC(=O)Nc2ccccc2F)Cc2ccc(Cl)cc2)cc1	-5.0
C#CCO/N=C(\N)c1nonc1N	2.4
CC(C)CCNCc1ccc(-c2cccc(C(=O)O)c2)o1	2.6
Cc1c(Cl)cccc1NS(=O)(=O)c1ccc2c(c1)[C@H]1C=CC[C@H]1[C@@H](c1ccc(Cl)cc1Cl)N2	-5.0

Source: PubChem (Pan Lab, Icahn School of Medicine at Mount Sinai)
